Reference: PubChem BioAssay (EPA / NIEHS)
Activity calls are given as the source filed them. Rule for the calls: active = hit-call score of the fitted dose curve at least 0.9, where 1 is the maximum; inactive = score below 0.9.

How the values were obtained:
[1] = read-out: Vascular endothelial growth factor receptor 2 (Homo sapiens) (UniProt P35968); assay: BSK_4H_VEGFRII: BioMAP Diversity Plus: 4H Assay for Vascular endothelial growth factor receptor 2 (VEGFR2) Biomarker Activity (AID 2283031); conditions: primary human endothelial cells (HUVEC); actives raise or lower the signal;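 for AC50: cell-surface VEGFR2 protein level quantified by ELISA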
Procedure, shortened: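 In this multiplexed HUVEC system, biomarker ELISA was performed after 24 h chemical exposure. Parallel SRB staining (TCA fixation, 560 nm) tracked cytotoxicity; DMSO served as baseline.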

[2] = read-out: Human Leukocyte Antigen - DR isotype (HLADR), HLA-DRA (gene 3122); assay: BSK_BE3C_HLADR: BioMAP Diversity Plus: BE3C Assay for Human Leukocyte Antigen - DR isotype (HLADR) Biomarker Activity (AID 2283032); conditions: primary human bronchial epithelial cells; actives raise or lower the signal
Procedure, shortened: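 Signal came from an ELISA for HLA-DR in human bronchial epithelial primary cells harvested 24 h after treatment; gain- and loss-of-signal fitting used DMSO controls as reference.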

[3] = read-out: Vascular cell adhesion molecule 1 (VCAM1), VCAM1 (gene 7412); assay: BSK_4H_VCAM1: BioMAP Diversity Plus: 4H Assay for Vascular cell adhesion molecule 1 (VCAM1) Biomarker Activity (AID 2283033); conditions: primary human endothelial cells (HUVEC); actives raise or lower the signal
Procedure, shortened: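 Endpoint derived from bidirectional fitting against DMSO controls of VCAM-1 ELISA signal in umbilical vein endothelial cells sampled at 24 h following treatment.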

[4] = read-out: Monokine induced gamma interferon (MIG), CXCL9 (gene 4283); assay: BSK_BE3C_MIG: BioMAP Diversity Plus: BE3C Assay for Monokine induced gamma interferon (MIG) Biomarker Activity (AID 2283035); conditions: primary human bronchial epithelial cells; actives raise or lower the signal;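 note: MIG protein measured by ELISA in BE3C cultures after 24 h of dosing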
Procedure, shortened: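 MIG level was determined by ELISA after 24 h chemical treatment of primary human bronchial epithelial cells. Values were fitted bidirectionally with DMSO as the negative control and activity baseline.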

[5] = read-out: Transforming growth factor beta 1 (TGFb1), TGFB1 (gene 7040); assay: BSK_BE3C_TGFb1: BioMAP Diversity Plus: BE3C Assay for Transforming growth factor beta 1 (TGFb1) Biomarker Activity (AID 2283036;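 note: TGF-b1 protein level measured by ELISA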); conditions: primary human bronchial epithelial cells; actives raise or lower the signal
Procedure, shortened: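 In this human primary bronchial epithelial system, an ELISA quantified TGF-b1 one day after dosing. Endpoint changes in either direction were fitted relative to DMSO.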

[6] = read-out: urokinase plasminogen activator (uPA), PLAU (gene 5328); assay: BSK_BE3C_uPA: BioMAP Diversity Plus: BE3C Assay for urokinase plasminogen activator (uPA) Biomarker Activity (AID 2283038); conditions: primary human bronchial epithelial cells; actives raise or lower the signal;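 note: uPA protein level quantified by ELISA in cell cultures; uPA read one day after compound addition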
Procedure, shortened: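 Using confluent primary human lung bronchial epithelial cultures, we dosed chemicals, waited 24 h, then ran a uPA ELISA, fitting bidirectionally against DMSO.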

[7] = read-out: Urokinase-type plasminogen activator receptor (uPAR), PLAUR (gene 5329); assay: BSK_BE3C_uPAR: BioMAP Diversity Plus: BE3C Assay for Urokinase-type plasminogen activator receptor (uPAR) Biomarker Activity (AID 2283039); conditions: primary human bronchial epithelial cells; actives raise or lower the signal
Procedure, shortened: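 A uPAR ELISA serves as the readout, taken 24 h after treating primary human bronchial epithelial cells. Responses in either direction are fitted against DMSO, which defines baseline activity.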

[8] = read-out: Interleukin-6 (IL6), IL6 (gene 3569); assay: BSK_CASM3C_IL6: BioMAP Diversity Plus: CASM3C Assay for Interleukin-6 (IL6) Biomarker Activity for (AID 2283040); conditions: primary human coronary artery smooth muscle cells; actives raise or lower the signal
[9] = read-out: Plasminogen activator inhibitor-1 (PAI1), SERPINE1 (gene 5054); assay: BSK_BE3C_PAI1: BioMAP Diversity Plus: BE3C Assay for Plasminogen activator inhibitor-1 (PAI1) Biomarker Activity (AID 2283037); conditions: primary human bronchial epithelial cells; actives raise or lower the signal
Procedure, shortened: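 PAI-1 biomarker levels in treated human bronchial epithelial cells are determined by ELISA at 24 h. Both increases and decreases relative to DMSO are fitted.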

[10] = read-out: Interferon-gamma inducible Protein 10 (IP10), CXCL10 (gene 3627); assay: BSK_BE3C_IP10: BioMAP Diversity Plus: BE3C Assay for Interferon-gamma inducible Protein 10 (IP10) Biomarker Activity (AID 2283034); conditions: primary human bronchial epithelial cells; actives raise or lower the signal
Procedure, shortened: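 Using primary human bronchial epithelial cultures, the assay captures IP-10 by ELISA one day (24 h) after exposure. Parallel SRB staining of total protein flags overt cytotoxicity. Fits run bidirectionally relative to DMSO.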

Measured: AC50

Nc1c(Cl)cc([N+](=O)[O-])cc1Cl
active: [2] 12.6 µM
not listed: [9] | [10]
inactive: all other assays above

CCOP(=S)(Oc1cnc(C(C)(C)C)nc1)OC(C)C (centres undefined)
active: [1] 31.9 µM | [3] 36.8 µM
not listed: [10]
inactive: all other assays above

CCCSP(=O)(OCC)SCCC
not listed: [9] | [10]
inactive: all other assays above

CCOC(=O)COc1cc(-c2nn(C)c(OC(F)F)c2Cl)c(F)cc1Cl
not listed: [10]
inactive: all other assays above

CNC(=O)ON=C(C)SC
not listed: [9] | [10]
inactive: all other assays above

CC(C1CC1)C(O)(Cn1cncn1)c1ccc(Cl)cc1 (centres undefined)
not listed: [3]
inactive: all other assays above

CCOP(=O)(OCC)Oc1cc(C)nc(C(C)C)n1
not listed: [10]
inactive: all other assays above

FC(F)C(F)(F)OCC(Cn1cncn1)c1ccc(Cl)cc1Cl (centres undefined)
active: [2] 29.8 µM | [3] 29.7 µM
not listed: [9] | [10]
inactive: all other assays above

CSc1nc(NC(C)C)nc(NC(C)C)n1
not listed: [9] | [10]
inactive: all other assays above

S=C1NCCN1
active: [7] 0.397 µM
inactive: all other assays above

CC(C)=CC1C(C(=O)OCN2C(=O)C3=C(CCCC3)C2=O)C1(C)C (centres undefined)
active: [2] 20 µM
not listed: [10]
inactive: all other assays above

CSc1nnc(C(C)(C)C)c(=O)n1N
not listed: [10]
inactive: all other assays above

C[Si](Cn1cncn1)(c1ccc(F)cc1)c1ccc(F)cc1
not listed: [3]
inactive: all other assays above

CNC(=O)Oc1cccc2c1OC(C)(C)O2
not listed: [3]
inactive: all other assays above

COc1ccc(C(=CC(=O)N2CCOCC2)c2ccc(Cl)cc2)cc1OC
not listed: [3]
inactive: all other assays above

CNC(=O)ON=C(SC)C(=O)N(C)C
not listed: [3]
inactive: all other assays above

CC(C)N(C(=O)SCC(Cl)=C(Cl)Cl)C(C)C
active: [1] 31.1 µM | [3] 33.1 µM
not listed: [9]
inactive: all other assays above
